An excerpt weighted towards active compounds, which were near 6.3% of everything screened.
ATXN2 expr inh – reduces ATXN2 reporter expression in HEK-293 cells | HEK-293 ATXN2-luciferase reporter, luminescence, 24 h | Potency, µM (top dose mostly 57 µM), without a hit: at the highest dose activity change, negative = inhibition, most hits filed as inhibitors | 0.72% of 360,000 active; note: % is set by controls: 0 for no effect and ±100 for the full control effect; nearly all actives have a fitted effect of over 55% in size
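ATXN2-luciferase reporter cells (luciferase flanked by upstream and downstream ATXN2 gene portions) were treated 24 h at 37 °C with compounds at up to 57 uM. SteadyGlo luminescence gave expression; GF-AFC fluorescence gave viability.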
RORgamma inh – blocks mouse ROR gamma transcriptional activity; P51450; Drosophila S2 Gal4-RORgamma UAS-luciferase reporter, 20 h; Potency, µM (top dose mostly 53.6 µM), without a hit: at the top dose activity change, negative = inhibition, usual class: inhibitors; AID 2551; 5.4% of 310,000 active; note: % is set by controls: 0 for no effect and ±100 for the full control effect; nearly all actives have a fitted effect of over 60% in size
Target sequence (P51450 whole entry, looked up, the tested form may be a part): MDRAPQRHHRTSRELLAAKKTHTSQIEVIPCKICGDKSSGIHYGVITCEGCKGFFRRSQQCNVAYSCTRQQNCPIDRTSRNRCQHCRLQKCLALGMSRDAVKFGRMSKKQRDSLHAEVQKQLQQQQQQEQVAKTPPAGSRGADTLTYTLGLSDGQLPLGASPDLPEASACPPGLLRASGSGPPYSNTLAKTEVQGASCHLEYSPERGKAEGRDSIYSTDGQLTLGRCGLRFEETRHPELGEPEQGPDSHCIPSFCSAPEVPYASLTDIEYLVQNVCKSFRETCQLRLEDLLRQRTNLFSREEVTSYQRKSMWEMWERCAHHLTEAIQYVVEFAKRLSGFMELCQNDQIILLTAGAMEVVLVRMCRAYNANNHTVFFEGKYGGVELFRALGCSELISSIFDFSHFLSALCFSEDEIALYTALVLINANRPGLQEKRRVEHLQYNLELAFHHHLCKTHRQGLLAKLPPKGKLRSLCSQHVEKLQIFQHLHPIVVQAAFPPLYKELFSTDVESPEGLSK
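Drosophila S2 cells stably expressing Gal4-DBD/mouse RORγ fusion under metallothionein promoter plus UAS-luciferase; compound 1 h, then 700 uM CuSO4 induction for 20 h at ambient temperature; inhibition read as reduced luminescence.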
Gal4-VP16 FLuc – inhibits Gal4-VP16 luciferase reporter, ROR gamma counter-screen; 3.5% of 310,000 active; Drosophila S2 Gal4-VP16 UAS-luciferase, luminescence, 20 h; Potency, µM (highest dose often 53.6 µM), for inactives: at the top dose activity, negative = inhibition, hits mostly inhibitors;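 note: Gal4-VP16 expression switched on by copper sulfate through the metallothionein promoter; % is set by controls: 0 for no effect and ±100 for the full control effect; nearly all actives have a fitted effect of over 50% in size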
TGFb inhibitor – blocks TGF-b signaling. 1.2% of 410,000 active. Potency, µM (titrated, usually from 46.1 µM), for the others: at the top dose activity, negative = inhibition, most hits filed as inhibitors. HepG2 CAGA-GFP TGF-b/SMAD3 reporter, GFP fluorescence, 18 h; TGF-beta stimulated, 500 pg/mL final; note: % is set by controls: 0 for no effect and ±100 for the full control effect; nearly all actives have a fitted effect of over 65% in size
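Per well, imaged GFP fluorescence of HEPG2 CAGA-GFP cells gives the signal; cells get compound, then TGF-beta (500 pg/mL final), 18 h at 37 degrees C; %Activity versus -TGF-beta and +DMSO controls.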
HepG2 viability – HepG2 cytotoxicity, counter-screen for TGF-b inhibitors; HepG2 CAGA-GFP viability, ATP luminescence, 18 h; 0.76% of 410,000 active; Potency, µM (highest dose often 46.1 µM), inactives show at the top dose activity change, negative = cytotoxicity, actives largely listed as cytotoxic
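CellTiter-Glo luminescence gave cytotoxicity after 18 hours at 37 degrees C. The cells were HepG2 CAGA-GFP in 1% FBS DMEM, stimulated with 500 pg/mL TGF-beta after compound addition. %Activity was normalised to no-cell wells (complete cell-killing) and DMSO (no toxicity), and curves were fitted and classified.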
ATXN viability – viability counter-screen for ATXN expression inhibitors | S2 cells (HEK-293 line with an ATXN2-luciferase reporter) viability, CellTiter-Fluor protease fluorescence, 24 h | Potency, µM (titrated, usually from 56.7 µM), hits mostly cytotoxic | 0.49% of 400,000 active | AID 651635; note: nearly all actives have a fitted effect of over 40% in size
An asterisk follows results filed as active; i = inactive; ? = inconclusive; . = not tested or not shown; ! = not confirmed by another sample; [ ] = dose if it differs, or a comment. Calls come from the whole dose curve; as a rule, active = well fitted curve in the direction sought with a large enough effect; inconclusive = small, poorly fitted or top-dose-only effect, or another doubt; inactive = no such curve, though single readings can be large; an effect the other way counts as inactive or inconclusive. Potency is the fitted concentration of half-maximal effect.

SMILES | ATXN2 expr inh | RORgamma inh | Gal4-VP16 FLuc | TGFb inhibitor | HepG2 viability | ATXN viability
COCc1nnc(NC(=O)c2ccc(S(=O)(=O)N(CC(C)C)CC(C)C)cc2)o1 | -27.4% | 0.631µM* | 2.51µM* | -10.9% | -0.9% | i
COc1ccc(C(=O)N2CCN(c3ccc([N+](=O)[O-])c(NCCc4ccc(OC)c(OC)c4)c3)CC2)cc1 | -31.0% | ? | 3.98µM* | ? | -34.8% | i
COCCCNC(=S)NNC(=O)Cn1nc(C)c(Br)c1C | -2.8% | 3.16µM* | 11.2µM* | 8.4% | -0.3% | i
Cn1c(SCc2cccc(F)c2)nc2c([nH]c3ccccc32)c1=O | . | . | . | -8.7% | -16.8% | .
O=C(COc1ccc(Cl)cc1Cl)Nc1nnc(C2=COCCO2)o1 | -16.5%[2.22 µM] | 3.16µM* | 4.47µM* | 8.2% | -8.3% | i
CC(C)c1c(C(=O)NCC2(N3CCCCC3)CCCC2)cnn1-c1nccc(-c2ccco2)n1 | . | . | . | . | . | i
NS(=O)(=O)c1ccc(Sc2nc3ccccc3s2)c([N+](=O)[O-])c1 | ? | -32.5% | 10µM* | ? | 12.6µM* | i
Cc1ccc(-c2noc(-c3cc4ccccc4oc3=O)n2)cc1 | 34.6% | 8.8% | 1.3% | 15.5% | -1.2% | i
O=S(=O)(c1ccc(OC(F)(F)F)cc1)N1CCN(c2nc(-c3cccs3)nc3ccccc23)CC1 | . | . | . | -0.2% | -17.9% | .
COc1ccc2c(Sc3ccc(Cl)cc3)c(C(=O)NCCCN3CCCCC3)[nH]c2c1 | 25.1µM* | . | . | ? | 15.8µM* | .
CC1CCCN(S(=O)(=O)c2ccc(C(=O)Nc3nnc(-c4ccco4)o3)cc2)C1 (stereo not drawn) | ? | 1.12µM* | 0.501µM* | -18.3% | -72.7% | ?
Cc1cc(-c2ccnc(-n3ncc(C(=O)NCC(C)(C)N4CCOCC4)c3C)n2)c(C)s1 | . | . | . | . | . | i
CCOc1ccc(/C=C/C2=Cc3c(sc(NC(=O)CSc4n[nH]c(N)n4)c3C#N)C(C)(C)C2)cc1 | ? | -19.2% | 2.9% | -16.1% | 20µM* | .
Cc1ccc(C)c(CN2C[C@H](Sc3nc4ccccc4[nH]3)C[C@H]2C(=O)N2CCCN(C)CC2)c1 | . | . | . | . | . | i
CC(C)(C)n1ncc2c(=O)n(Cc3ccccc3-c3ccccc3)cnc21 | . | . | . | -28.8% | -16.1% | .
O=C(O)c1ccc(C(=O)C(=O)c2ccccc2)cc1 | 8.7% | 10.7% | -5.9% | 2.2% | 5.0% | i
COc1ccccc1N=NC1C(=O)N(C(N)=S)N=C1C (stereo not drawn) | -16.8% | ? | 3.16µM* | ? | -2.2% | i
CC(OC(=O)c1ccc2ccccc2c1)C(=O)N(C)Cc1ccccc1 (stereo not drawn) | -25.8% | . | . | -19.6% | -31.5% | i
COc1cc(OC)nc(C(NC(=O)C2CCN(Cc3ccc(N(C)C)cc3)CC2)c2ccc(F)cc2)n1 (stereo not drawn) | -0.1% | . | . | -0.7% | -5.5% | i
CC1CCN(S(=O)(=O)c2cc(C(=O)NCc3ccc(F)cc3)n(C)c2)CC1 | -5.6% | . | . | 3.4% | -3.4% | i
N#Cc1ccccc1-c1cncnc1NCc1cccnc1 | . | -1.8% | 5.7% | . | . | .
Clc1cc2c(nn1)Nc1ccccc1S2 | . | -7.2% | 0.7% | -22.9% | -17.9% | i
Fc1ccc(N/N=C/c2ccncc2)c(F)c1 | 43.9% | ? | 18.3% | -0.4% | -24.9% | i
O=C(CSc1nc(-c2ccccc2)cn1-c1ccccc1F)Nc1ccc(F)cc1 | -38.3% | . | . | 14.1µM* | -20.5% | ?
CCOc1ccccc1NC(=S)NCc1ccccc1 | -9.9% | 7.08µM* | 8.91µM* | -23.6% | -19.5% | i
SMILES | ATXN2 expr inh | RORgamma inh | Gal4-VP16 FLuc | TGFb inhibitor | HepG2 viability | ATXN viability
Cc1ccc2nc(-c3ccc(NC(=O)COC(=O)c4cncc(Br)c4)cc3)sc2c1 | 22.8%[11.3 µM] | 1.26µM* | 10µM* | -0.2% | 1.3% | i
Cc1ccsc1/C=N/Nc1nc(Cl)c(Cl)cc1Cl | 43.2% | -33.7% | 4.3% | -1.2% | -10.1% | i
O=C1NC[C@H](c2ccccc2)N(CCc2cc(C(F)(F)F)cc(C(F)(F)F)c2)C1=O | -4.5% | 20.1% | -10.2% | -18.7% | -5.8% | ?
Cc1cccc(NC(=S)N/N=C/c2ccc(Cl)c([N+](=O)[O-])c2)c1 | ? | 1.58µM* | 3.98µM* | 0.0% | -8.6% | ?
Cc1cccc(NC(=S)NCC(C)CSc2ccc(Cl)cc2)c1 (stereo not drawn) | . | 3.16µM* | 5.62µM* | 12.6µM* | 14.1µM* | i
Cc1ccc(C(=O)NNC(=S)NC(=O)c2ccccc2)cc1 | ? | . | . | -26.9% | -17.8% | i
CN(C)CCOc1ccc2c(c1)C(=O)C(=Cc1ncc([N+](=O)[O-])n1C)C2 | . | . | . | 1.41µM* | -79.9% | ?
Cc1nc2c(C(=O)NC(C)c3ccccc3)cnn2c(C)c1Cc1ccccc1 (stereo not drawn) | . | . | . | -10.3% | 12.6µM* | .
Cc1cc(C)c2c(c1)-c1c(ssc1=S)C(C)(C)N2C(=O)CSc1nncn1C | ? | -17.1% | -18.5% | 6.31µM* | -25.2% | ?
O=C(Nc1cccc(Cl)c1Cl)c1cc(S(=O)(=O)NCCc2ccccc2)ccc1F | -19.7% | 5.01µM* | 3.9% | ? | -69.1% | i
COc1cccc(-c2nnc3n2N=C(c2ccc(OC)cc2OC)CS3)c1 | . | ? | 7.94µM* | . | . | .
Cc1c(-c2ccc(O)cc2)n(Cc2ccc(OCCN3CCCCCC3)cc2)c2ccc(O)cc12 | 17.8µM*! | . | . | . | . | 15.8µM*!
O=C(NNc1ccccc1[N+](=O)[O-])Nc1ccccc1 | 7.5% | 4.7% | 1.9% | -25.6% | 0.4% | i
O=S(=O)(c1ccc(Cl)cc1)c1snnc1-c1ccccc1 | 20µM* | ? | ? | 14.1µM* | -72.7% | 25.1µM*
CCN1CCCC1CNC(=O)c1cc2c(-c3ccc(Cl)cc3)nn(C)c2s1 (stereo not drawn) | 25.1µM* | -37.1% | -18.0% | ? | -48.2% | 14.1µM*
CCC1Cc2[nH][nH]c(=O)c2C(CC)O1 (stereo not drawn) | -2.6% | . | . | . | . | i
CCc1ccc(Nc2nnc(SCC(=O)Nc3sccc3C(N)=O)s2)cc1 | 1.0% | -18.2% | -12.7% | 10µM* | -1.9% | ?
CC(C)CC(COCc1cccc(Cl)c1)N1CCN(C(=O)c2cccc(C(F)(F)F)c2)CCC1=O (stereo not drawn) | -34.0% | 1.2% | -3.6% | ? | -2.2% | ?
O=c1c2c([N+](=O)[O-])cc([N+](=O)[O-])cc2sn1Cc1ccccc1 | ? | 7.08µM* | 4.47µM* | ? | 15.8µM* | ?

Screening results deposited in PubChem BioAssay by National Center for Advancing Translational Sciences (NCATS).
